# Reference: PubChem BioAssay
# Values without a mark were called inactive. Where a call stands in place of a potency, no number is given. For some of these results: Potency and affinity values are given separately. The source made the active and inactive calls. Unless noted, no rule for the calls is given here.
# Legend:
# [1] = antimalarial activity against Dd2 strain (AID 2302;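 active = growth inhibition above 50% at the single 2 µM test dose, taken to imply half-maximal potency below 2 µM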); conditions: P. falciparum Dd2 in RBCs, LDH growth readout, 72 h; at 2 µM; stronger effect = higher value
# [2] = human hepatoma cell viability loss – ATP luminescence, cytotoxicity control for P. falciparum antimalarial project, primary screen (AID 2303;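 active = inhibition above 50%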); conditions: HepG2 viability, 24-48 h, at 10 µM, stronger effect = higher value
# [3] = biological target: L-lactate dehydrogenase (Plasmodium falciparum (isolate CDC / Honduras)) (UniProt Q27743); experiment: PfLDH activity inhibition – cell lysate, 3D7 strain, counter-screen for P. falciparum growth inhibition project (AID 2304); conditions: P. falciparum 3D7 crude extract, LDH APAD/NBT absorbance; at 2 µM; stronger effect = higher value
# [4] = inhibition of 3D7 malaria parasite growth – strain 3D7 (AID 2306); conditions: P. falciparum 3D7 erythrocytic growth, LDH absorbance, 72 h; at 2 µM; stronger effect = higher value
# [5] = biological target: Calcium-dependent protein kinase 1 (Plasmodium falciparum (isolate 3D7)) (UniProt P62344); experiment: PfCDPK1 kinase inhibitors, biochemical, TCAMS library (AID 1159585; cut-off not given, nearly all actives have IC50 up to about 0.98 µM;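 also: inhibitors leave more ATP so luminescence rises with inhibition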); conditions: recombinant PfCDPK1, Kinase-Glo ATP depletion luminescence
# [6] = biological target: Plasmodium falciparum protein kinase 6 (PK6, PF3D7_1337100) (UniProt Q8IDW1); experiment: PfPK6 kinase inhibitors, biochemical, TCAMS library (AID 1159586); conditions: recombinant PfPK6, Kinase-Glo ATP depletion luminescence
# [7] = biological target: Protein kinase 7 (PK7), Plasmodium falciparum 3D7 (PF3D7_0213400) (UniProt Q7YTF7); experiment: inhibition of Plasmodium PK7 catalytic activity – biochemical, TCAMS antimalarial set, Kinase-Glo luminescence (AID 1159587); conditions: recombinant PfPK7, Kinase-Glo ATP depletion luminescence
# [8] = biological target: Calcium-dependent protein kinase 4 (Plasmodium falciparum (isolate 3D7)) (UniProt Q8IBS5); experiment: PfCDPK4 kinase inhibitors, biochemical, TCAMS library (AID 1159588; cut-off not given, nearly all actives have IC50 up to about 0.91 µM); conditions: recombinant PfCDPK4, Kinase-Glo ATP depletion luminescence
# Chain of Calcium-dependent protein kinase 4 (Plasmodium falciparum (isolate 3D7)) (Q8IBS5 whole entry, looked up): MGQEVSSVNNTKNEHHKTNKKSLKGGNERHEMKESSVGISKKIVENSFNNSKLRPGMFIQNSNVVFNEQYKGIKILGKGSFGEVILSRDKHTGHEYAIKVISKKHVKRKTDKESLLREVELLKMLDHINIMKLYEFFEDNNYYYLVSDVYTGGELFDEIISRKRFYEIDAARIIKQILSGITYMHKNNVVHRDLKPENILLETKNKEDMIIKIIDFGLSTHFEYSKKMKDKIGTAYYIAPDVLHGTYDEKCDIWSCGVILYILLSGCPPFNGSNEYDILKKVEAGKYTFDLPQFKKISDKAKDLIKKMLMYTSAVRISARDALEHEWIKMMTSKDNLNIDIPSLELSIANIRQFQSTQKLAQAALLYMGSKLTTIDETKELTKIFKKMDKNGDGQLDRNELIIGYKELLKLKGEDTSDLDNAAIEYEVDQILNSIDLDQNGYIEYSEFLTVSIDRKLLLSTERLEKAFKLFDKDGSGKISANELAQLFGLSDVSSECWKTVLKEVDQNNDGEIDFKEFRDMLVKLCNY
# Chain of Protein kinase 7 (PK7), Plasmodium falciparum 3D7 (PF3D7_0213400) (Q7YTF7 1-343): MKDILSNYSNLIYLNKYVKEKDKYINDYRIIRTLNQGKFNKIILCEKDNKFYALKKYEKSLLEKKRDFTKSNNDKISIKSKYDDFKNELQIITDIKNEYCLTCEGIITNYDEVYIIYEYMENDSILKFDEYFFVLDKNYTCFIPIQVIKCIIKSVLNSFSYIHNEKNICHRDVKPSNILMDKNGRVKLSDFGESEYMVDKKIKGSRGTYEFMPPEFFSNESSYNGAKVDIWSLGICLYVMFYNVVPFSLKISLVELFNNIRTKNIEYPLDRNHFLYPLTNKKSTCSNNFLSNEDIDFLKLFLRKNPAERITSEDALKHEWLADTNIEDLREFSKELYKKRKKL
# Chain of Calcium-dependent protein kinase 1 (Plasmodium falciparum (isolate 3D7)) (P62344 whole entry, looked up): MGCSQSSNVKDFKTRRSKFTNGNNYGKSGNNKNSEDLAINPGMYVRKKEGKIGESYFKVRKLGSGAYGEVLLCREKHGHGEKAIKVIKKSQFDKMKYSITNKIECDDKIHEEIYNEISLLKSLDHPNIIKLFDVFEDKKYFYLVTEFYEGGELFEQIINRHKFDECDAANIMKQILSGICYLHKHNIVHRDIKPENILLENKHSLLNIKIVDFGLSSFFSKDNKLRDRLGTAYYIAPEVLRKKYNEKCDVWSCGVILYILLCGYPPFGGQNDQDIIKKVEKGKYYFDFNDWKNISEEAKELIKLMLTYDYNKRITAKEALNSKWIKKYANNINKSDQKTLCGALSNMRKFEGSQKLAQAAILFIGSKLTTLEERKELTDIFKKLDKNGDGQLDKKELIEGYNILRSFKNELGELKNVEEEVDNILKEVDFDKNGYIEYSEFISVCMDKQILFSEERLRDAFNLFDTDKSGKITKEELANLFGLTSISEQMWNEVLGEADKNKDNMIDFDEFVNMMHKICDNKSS
# Chain of L-lactate dehydrogenase (Plasmodium falciparum (isolate CDC / Honduras)) (Q27743 whole entry, looked up): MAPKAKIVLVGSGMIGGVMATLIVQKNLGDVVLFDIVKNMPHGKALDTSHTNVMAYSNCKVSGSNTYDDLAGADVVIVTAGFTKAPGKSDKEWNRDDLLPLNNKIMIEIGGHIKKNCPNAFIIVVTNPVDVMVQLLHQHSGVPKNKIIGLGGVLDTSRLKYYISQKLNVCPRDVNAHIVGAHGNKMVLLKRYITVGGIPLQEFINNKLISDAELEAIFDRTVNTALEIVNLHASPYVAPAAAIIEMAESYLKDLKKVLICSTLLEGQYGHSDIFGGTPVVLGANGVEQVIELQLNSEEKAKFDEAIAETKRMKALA
# Chain of Plasmodium falciparum protein kinase 6 (PK6, PF3D7_1337100) (Q8IDW1 1-305): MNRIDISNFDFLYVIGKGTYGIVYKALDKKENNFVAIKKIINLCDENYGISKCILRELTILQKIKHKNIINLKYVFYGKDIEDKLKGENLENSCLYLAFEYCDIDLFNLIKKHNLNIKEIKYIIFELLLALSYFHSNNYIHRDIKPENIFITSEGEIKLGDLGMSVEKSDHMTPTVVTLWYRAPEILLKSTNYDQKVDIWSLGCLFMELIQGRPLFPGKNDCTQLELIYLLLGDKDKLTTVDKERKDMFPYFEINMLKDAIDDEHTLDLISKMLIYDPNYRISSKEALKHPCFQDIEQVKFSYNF
Structure (SMILES),growth inhibition [1],inhibition [2],inhibition [3],growth inhibition [4],outcome [5],outcome [6],outcome [7],outcome [8]
OC(CNCc1cccc(Oc2ccc(Cl)cc2)c1)c1cc(C(F)(F)F)cc(C(F)(F)F)c1 (stereo not drawn),101% (active),-4%,8%,99% (active),inactive,inactive,inactive,inactive
CC(=O)Nc1nc(C(=O)Nc2ccc(-c3cccc(-c4nc5ccc(F)cc5[nH]4)c3)cc2)cs1,29%,86% (active),-7%,94% (active),inactive,inactive,inactive,inactive
COC(=O)CCCOc1cc(Cc2cnc(N)nc2N)cc(OC)c1OC,-4%,12%,-6%,95% (active),inactive,inactive,inactive,inactive
NCC1CCCN1Cc1ccc(-c2cccc(-c3nc4ccc(F)cc4[nH]3)c2)cc1 (stereo not drawn),31%,38%,4%,100% (active),inactive,inactive,inactive,inactive
O=C(c1cccc(-c2noc(C(F)(F)F)n2)c1)N1CCN(C(=O)c2ccc3cc[nH]c3c2)CC1,85% (active),15%,-3%,94% (active),inactive,inactive,inactive,inactive
Cc1ccc(NC(=S)N2CCCN(CCCCCNC(=O)/C=C/c3ccc(Cl)c(Cl)c3)CC2)cc1Cl,5%,14%,5%,93% (active),inactive,inactive,inactive,inactive
CN1CCN(Cc2ccc(-c3cc4c(Nc5ccc(OCc6cccc(F)c6)c(Cl)c5)ncnc4s3)[nH]2)CC1,99% (active),23%,2%,101% (active),inactive,inactive,inactive,inactive
O=C1OC2(CCN(Cc3cccc(-c4ncc[nH]4)c3)CC2)CN1CCNCc1ccccc1,-1%,-8%,-1%,94% (active),inactive,inactive,inactive,inactive
NC1CCN(CCc2ccc(NS(=O)(=O)c3ccc(-c4ccccc4)cc3)cc2)CC1,19%,17%,0%,100% (active),inactive,inactive,inactive,inactive
Cc1ccc(Cn2ncc(N3C[C@@H](C)N[C@@H](C)C3)c(Cl)c2=O)cc1NC(=O)Nc1ccc(-c2ccccc2)cc1,29%,51% (active),-2%,100% (active),inactive,inactive,inactive,inactive
COc1ccc2c(NN=Cc3ccccc3)cc(C)nc2c1,49%,-2%,-2%,100% (active),inactive,inactive,inactive,inactive
O=C(Nc1ccc(Cl)cc1)OCCn1nnnc1C(c1ccc(Cl)cc1)N1CCOCC1 (stereo not drawn),79% (active),1%,4%,90% (active),inactive,inactive,inactive,inactive
N#Cc1cccc(NC(=O)NC2CCN(CCCCCNC(=O)[C@@H]3C[C@H]3c3ccc(Cl)c(Cl)c3)CC2)c1,-2%,36%,3%,102% (active),inactive,inactive,inactive,inactive
COc1ccc(CSC2CCCCC23NC(=S)NC3=S)cc1 (stereo not drawn),-3%,-5%,-1%,97% (active),inactive,inactive,inactive,inactive
CCN(c1ccccc1)S(=O)(=O)c1ccc(NC(=O)c2cc(-c3cc(C)ccc3O)n[nH]2)cc1,55% (active),49%,-3%,99% (active),inactive,inactive,inactive,inactive
COc1cc(OC)c(NC(=O)COc2ccc(C)cc2)cc1Cl,90% (active),-7%,3%,86% (active),inactive,inactive,inactive,inactive
COc1cccc(CN2CCC(N3CCc4cc(NC(=O)c5cc(C)on5)ccc43)C2)c1OC (stereo not drawn),92% (active),9%,4%,93% (active),inactive,inactive,inactive,inactive
CN1Cc2cc(NC(=O)/C=C/c3ccccc3Cl)ccc2C(C)(C)C1,96% (active),12%,-3%,99% (active),inactive,inactive,inactive,inactive
CN(CCCNc1ccc(C(=O)Nc2ccc(C(F)(F)F)cc2)cc1[N+](=O)[O-])Cc1ccccc1,48%,25%,-9%,100% (active),inactive,inactive,inactive,inactive
CN(C)c1ccc(-c2csc(C(=O)NCC3CCN(Cc4cccc(C(F)(F)F)c4)C3)c2)cc1 (stereo not drawn),58% (active),15%,-2%,97% (active),inactive,inactive,inactive,inactive
CCCn1c(SCC(=O)Nc2cc(Cl)ccc2Cl)n[nH]c1=O,53% (active),-5%,-2%,88% (active),inactive,inactive,inactive,inactive

Structure (SMILES),growth inhibition [1],inhibition [2],inhibition [3],growth inhibition [4],outcome [5],outcome [6],outcome [7],outcome [8]
COc1ccccc1CN1CCC(NC(=O)c2ccc(-c3cccc(C(F)(F)F)c3)s2)CC1,12%,83% (active),-2%,85% (active),inactive,inactive,inactive,inactive
COc1ccc(CNC2CCN(C)CC2)cc1-c1ccc(S(=O)(=O)NCc2ccccc2)cc1,99% (active),56% (active),5%,100% (active),inactive,inactive,inactive,inactive
Cc1ccc2ccccc2c1CCCON1C(N)=NC(N)=NC1(C)C,97% (active),65% (active),5%,95% (active),inactive,inactive,inactive,inactive
N#CC1(CCCNCCc2ccc(O)cc2)CCCc2c(O)cccc21 (stereo not drawn),3%,-2%,-5%,95% (active),inactive,inactive,inactive,inactive
NS(=O)(=O)c1ccc(CNc2ccc3ncc(-c4ccc(Cl)cc4)n3n2)cc1,99% (active),26%,-4%,96% (active),inactive,inactive,inactive,inactive
Cc1cccc(CNc2nc(C)cc(N[C@@H](CC(C)C)C(=O)NCc3cccc(F)c3)n2)c1,32%,13%,-3%,91% (active),inactive,inactive,inactive,inactive
COC(=O)[C@@H](NC(=O)[C@H](Cc1ccc(OC)c(OC)c1)Nc1ccc(C#N)c2ccccc12)c1ccc(O)cc1,100% (active),6%,5%,101% (active),inactive,inactive,inactive,inactive
O=C(c1ccccc1N=Nc1c(-c2ccccc2)[nH]n(-c2ccccc2)c1=O)N1CCOCC1,2%,0%,-1%,97% (active),inactive,inactive,inactive,inactive
Cc1cccc(-c2nc(Nc3ccncc3)c3cc(N(C)C)ccc3n2)n1,63% (active),5%,-2%,98% (active),inactive,inactive,inactive,inactive
CO/C(=C/C=C/c1cc2cc(Cl)c(Cl)cc2[nH]1)C(=O)NC1CC(C)(C)N(C)C(C)(C)C1,85% (active),58% (active),-12%,99% (active),inactive,inactive,inactive,inactive
Cc1ccc(S(=O)(=O)N2CCN(C(=O)c3cc(-c4ccccc4)n[nH]3)CC2)cc1,88% (active),-8%,-7%,91% (active),inactive,inactive,inactive,inactive
COc1ccc2sc(CNCCCNc3cc(=O)c4ccccc4[nH]3)c(Cl)c2c1,42%,1%,-4%,85% (active),inactive,inactive,inactive,inactive
CN(CCc1ccccn1)Cc1ccc(-c2ccc(-c3nc4ccccc4[nH]3)s2)cc1,48%,29%,6%,100% (active),inactive,inactive,inactive,inactive
COc1ccc2ncc(F)c([C@H](O)CN3CCC(NCc4ccc5c(c4)NC(=O)CO5)CC3)c2c1,101% (active),16%,-1%,102% (active),inactive,inactive,inactive,inactive
CCCCNCc1ccc(-c2nc(CN(CCCn3ccnc3)C(=O)Nc3ccc(CC)cc3)cs2)cc1,56% (active),21%,6%,101% (active),inactive,inactive,inactive,inactive
COc1ccc(C=NNc2ccnc3ccccc23)c2ccccc12,98% (active),27%,0%,102% (active),inactive,inactive,inactive,inactive
Cc1[nH]c(C)c(-c2ccc(CCc3ccc(C(F)(F)F)cc3)nc2)c(=O)c1Cl,97% (active),24%,2%,97% (active),inactive,inactive,inactive,inactive
Cc1cc(NCCC(=O)Nc2ccccc2)nc(NCc2ccccc2C)n1,57% (active),6%,-1%,100% (active),inactive,inactive,inactive,inactive
Cc1cc(Nc2ccc(Cl)c(Cl)c2)n2nc(C)nc2n1,97% (active),6%,-4%,97% (active),inactive,inactive,inactive,inactive
COC(=O)c1cccc(CNCc2cccc(-c3ccc(-c4nc5ccccc5[nH]4)cc3)c2)c1,51% (active),-3%,4%,99% (active),inactive,inactive,inactive,inactive
